# Measured values taken from PubChem BioAssay AID2252 (Southern Research Specialized Biocontainment Screening …, 2010).
# Screen size: about 2,300 compounds; about 1,500 (65%) were called active. So high a share suggests a set chosen from earlier hits. Not all results are given here. Values without a mark were called inactive. No rule for the calls is given here.
# Experiment: PubChem AID 2252;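 also: 100% = mean of untreated cell control wells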
# Conditions: THP-1 viability, CellTiter-Glo luminescence, 72 h; min viability: minimum viability across concentrations, hits give low values, concentration not given here; series mostly up to 50 µM; viability: at the top concentration
row,SMILES,viability
1,COCCn1nnnc1C(c1cccc(OC)c1OC)N1CCN(C2CCCCC2)CC1 (stereo not given),84%
2,O=C(O)C1CCCCC1C(=O)NCCc1ccncc1 (stereo not given),83.8%
3,O=C(Nc1nccs1)c1ccc(Cl)cc1[N+](=O)[O-],82.4%
4,Cc1ccc2c(c1)C1CN(C)CCC1N2C(=O)COc1ccccc1F (stereo not given),96%
5,CCc1nc(C)ccc1OCC(=O)NCCCN(C)C,86.1%
6,CN1C(=O)NC(c2cccc(O)c2)C(C(=O)c2cccs2)C1(O)C(F)(F)F (stereo not given),94.4%
7,Cc1cccc(N2C(=O)CS/C2=N\NC(=O)c2ccc(Br)cc2)c1C,98%
8,N#Cc1nc(Cc2cccc3ccccc23)oc1NCCCN1CCOCC1,85.9%
9,Cc1ccc(/C=N/NC(=O)Cc2cccn2C)cc1,84.8%
10,O=C(Cc1ccccc1)NCC(=O)Nc1cccc(Cl)c1,92.3%
11,CC(=O)c1ccc(NC(=O)CN2CCCCCC2)cc1,102%
12,CSC(=Nc1ccc(Cl)cc1)N[n+]1ccccc1,86.7%
13,CC(=O)Nc1ccc(S(=O)(=O)Nc2nc3ccccc3nc2Nc2cccc(S(N)(=O)=O)c2)cc1,92%
14,COCCNC(=O)c1cccc(OC2CCN(Cc3ccccc3C)CC2)c1,87.3%
15,Cc1ccc(C(=O)N/N=C\c2sccc2C)cn1,93.3%
16,CN(C)CCCOC(=O)c1sc2ccccc2c1Cl,98.1%
17,COc1c2ccccc2nc2ccccc12,83.5%
18,CCn1cc(C(=O)O)c(=O)c2cc(F)c(N3CCN(C(=S)NC(=O)c4ccc(Br)cc4)CC3)cc21,86.4%
19,O=C(NCc1ccccc1)N[C@@H](Cc1c[nH]c2ccccc12)C(=O)O,103%
20,CCn1cc(C(=O)NCCO)c(=O)c2cc(F)c(N3CCN(C)CC3)cc21,88.8%
21,CCn1nnnc1NCc1cccc(Cl)c1,86.5%
22,O=C(O)c1cn(-c2ccc(F)cc2)c2cc(Cl)c(F)cc2c1=O,92.6%

row,SMILES,viability
1,COc1cccc(NC(=O)CSc2nncn2-c2ccccn2)c1,99.8%
2,O=C(NC1CC1)C1CCN(C2CCN(C(=O)Cc3ccc(F)cc3)CC2)CC1,103%
3,O=C(NC(CO)C(O)c1ccc([N+](=O)[O-])cc1)C(Cl)Cl (stereo not given),85.8%
4,CN1CCCN(S(=O)(=O)c2ccc3ccccc3c2)CC1,82.4%
5,NS(=O)(=O)OCCCc1ccc(C(F)(F)F)cc1,94%
6,N#CCC(=O)N/N=C/c1ccccc1Cl,105%
7,COc1ccc(-c2nc3ccc(C(=O)NCC(OC)OC)cc3nc2-c2ccc(OC)cc2)cc1,81.2%
8,Cc1cc(C)c(S(=O)(=O)Nc2ccccc2C(=O)OCC(=O)NCc2ccccc2)c(C)c1,95.1%
9,CCOC(=O)c1cccc(NC(=O)c2cccs2)c1,85.5%
10,Cc1ccc(NC(=O)c2cc(NC(=O)CCCC(=O)O)ccc2Cl)cc1Cl,84.2%
11,O=C(CCCOc1ccc(Cl)cc1Cl)NNC(=O)C1CCC1,91.4%
12,CCCCN1/C(=C/c2cccc[n+]2C)Sc2cc(NC(C)=O)ccc21,96.2%
13,CC(C)CC(=O)N1CCN(C(=O)CCC2CCCC2)CC1,94.8%
14,O=C(NCc1cccnc1)C1c2ccccc2C(=O)N1Cc1ccccc1 (stereo not given),100%
15,O=Cc1ccc(O)cc1O,88.5%
16,CCC(C)NC(=O)c1cn(CC)c2cc(N3CCN(C)CC3)c(F)cc2c1=O (stereo not given),108% [at 25 µM]
17,Cc1ccn2cc(-c3ccc4c(c3)NC(=O)CO4)nc2c1,84.1%
18,O=C(CN(C(=O)CNS(=O)(=O)c1ccccc1)C1CCCC1)NCc1ccco1,101%
19,O=c1[nH]cc(N=Cc2cc([N+](=O)[O-])ccc2O)c(=O)[nH]1,90.4%
20,CC(Sc1nc2ccccc2o1)C(=O)O (stereo not given),88.5%
21,Cc1cc(C)cc(CSc2nnc(C)c(=O)[nH]2)c1,95.4%
22,CCCCN(C)C(=O)c1ccc(S(=O)(=O)N2CCOCC2)cc1,100%

row,SMILES,viability
1,COc1ccc(-c2nnn(-c3ccc(Cl)cc3Cl)c2N)cc1,84%
2,Cc1cc(C)c2c(N)c(C(=O)c3ccc(Cl)c(Cl)c3)sc2n1,100%
3,Cn1c(-c2ccc(CN3CCCCC3)o2)nc2ccccc21,84.1%
4,O=C(NCC1CCCO1)c1cc2ccccc2oc1=O (stereo not given),100%
5,CN(C)C(=O)CSc1nnc(Cc2ccc([N+](=O)[O-])cc2)o1,88.6%
6,CSc1nc2ccc(Cl)cc2[nH]1,86%
7,Cn1cc(S(=O)(=O)NCC2CCCO2)c(=O)n(C)c1=O (stereo not given),84.8%
8,CN1C2=CC=CC=CC2=[N+](C)C12C=CC(=[N+]([O-])[O-])C=C2[N+](=O)[O-] (stereo not given),80.8% [at 25 µM]
9,Cc1cc(N2CCCCC2)c(F)cc1[N+](=O)[O-],106%
10,O=C(N/N=C/c1ccc(-c2ccc(Br)cc2)o1)c1ccc2c(c1)OCO2,86%
11,Cc1ccc(-n2ncc3c(=O)[nH]cnc32)c(C)c1,88.9%
12,CC(=O)N1CSCC1C(=O)N1CCN(c2ccc(N3CCOCC3)nn2)CC1 (stereo not given),88.5%
13,CCCCNC(=O)NS(=O)(=O)c1ccc(C(=O)OC)o1,95.1%
14,O=C(c1cccs1)N1CCC(N2CCN(c3ccccc3)CC2)CC1,86.8%
15,N#Cc1c(/N=C/c2cccs2)sc2c1CCCCC2,93.7%
16,Cc1ccc(NC(=O)CCNC(=O)c2ccccc2)cc1F,105%
17,Cc1c(/C=N/NC(=O)c2sc3ccccc3c2Cl)cnn1C,96%
18,Cc1cc(C)cc(N(C(=O)CNC(=O)c2cccs2)C(C(=O)NC2CCCC2)c2cccnc2)c1 (stereo not given),106%
19,CC(C)OC(=O)Cn1c(=O)sc2ccccc21,95%
20,CC(=O)Nc1cccc(NS(=O)(=O)Cc2ccc(Cl)cc2)c1,87.5%
21,COc1ccc(C(=O)NNS(=O)(=O)c2ccccc2)cc1OC,94.7%
22,O=C(NCc1ccccc1)c1ccc(CNc2c(N3CCCC3)c(=O)c2=O)cc1,99.5%

row,SMILES,viability
1,C[C@H]1COc2c(N3CCN(C)CC3)c(F)cc3c(=O)c(C(=O)O)cn1c23,95.3%
2,CCCCc1cc(=O)oc2cc(C)cc(OCC(=O)NCC3CCC(C(=O)O)CC3)c12 (stereo not given),93.5%
3,Cc1ccc(CNC(=O)CCC(=O)Nc2nnc(C)s2)cc1,93.7%
4,CCOc1cc(S(=O)(=O)N2CCN(CC)CC2)ccc1Cl,93.8%
5,O=C(NCc1ccc2c(c1)OCO2)c1ccc2c(c1)C(=O)N(Cc1cccnc1)C2=O,92.6%
6,CCOC(=O)C1CCN(C(=O)CCc2nc3ccccc3[nH]2)CC1,101%
7,NS(=O)(=O)c1ccc(CCNS(=O)(=O)c2cccc(C(=O)O)c2)cc1,108%
8,O=C(NC(=O)c1ccccc1)OCC1CCCN2CCCCC12 (stereo not given),94.6%
9,N=c1ccccn1CC(O)COc1ccccc1 (stereo not given),84.3%
10,COc1cc(/C=C2/C(=O)NN(c3ccc(C)c(Cl)c3)C2=O)cc([N+](=O)[O-])c1O,85.9%
11,O=C(O)c1ccc(S(=O)(=O)NC2CC2)cc1,89.6%
12,C#CCOCCOCCOCCNc1nc(N2CCN(C(=O)[C@H](Cc3ccc(O)cc3)n3cc([C@@H](N)C(C)CC)nn3)CC2)nc(N2CCN(C(=O)[C@H](Cc3cc4ccccc4[nH]3)n3cc([C@@H](N)Cc4ccc(O)cc4)nn3)CC2)n1 (stereo not given in full),97.5%
13,NC1=NC(c2cccc(O)c2)n2c(nc3ccccc32)N1 (stereo not given),93.1%
14,COc1ccc(CCC(=O)NCc2cn3ccccc3n2)cc1,101%
15,O=C(NC(O)C(=O)c1ccccc1)c1ccc(F)cc1 (stereo not given),90.5%
16,Cc1ccc(N2CC(C(=O)OCc3ccccc3F)CC2=O)cc1 (stereo not given),107%
17,CCn1cc(C(=O)O)c(=O)c2cc(F)c(N3CCN(C(=S)NC(=O)c4ccccc4C)CC3)cc21,94.3%
18,COCCN1CC(=O)N2C(c3cccc(OC)c3)c3[nH]c4ccccc4c3C[C@H]2C1=O (stereo not given in full),94.5% [at 25 µM]
19,O=C(NC1CCCC1)c1ccc(Br)s1,80.1%
20,Cc1cccc(NCN2C(=O)c3ccccc3C2=O)c1,102%
21,Cc1cnc(NC(=O)CN2C(=O)C3CC=CCC3C2=O)s1 (stereo not given),94.9%
22,CC(C)c1ccc(C2C(C#N)=C(N)Oc3c2oc(CO)cc3=O)cc1 (stereo not given),87.6%

row,SMILES,viability
1,NC(=O)c1ccc(N=C2C(=O)Nc3ccc([N+](=O)[O-])cc32)cc1,93%
2,CC(/C=C\c1cccnc1)=C/C(=O)O,84.6%
3,NCCCCCc1nnc(SCc2ccc(Cl)cc2Cl)o1,90.7%
4,COc1cc2c(cc1OC)CN(C(=O)CCCN1C(=O)c3ccccc3C1=O)CC2,88.9%
5,CCOC(=O)C1=C(C(C)=O)C(c2cccnc2)C(C#N)=C(N)O1 (stereo not given),92.3%
6,O=C(CSc1nc2c(c(=O)n1-c1ccc(F)cc1)SCC2)NCc1ccco1,96.5%
7,CC(C)n1cnnc1SCC(=O)Nc1ccc(Br)cc1F,94.9%
8,Cc1nn(C)c(C)c1NC(=O)c1ccc(S(=O)(=O)N(C)C)cc1,113%
9,COc1ccc(C2C3=C(CC(C)(C)CC3=O)Nc3cc4c(cc32)OCO4)cc1 (stereo not given),91.7%
10,O=c1ccnc(Sc2ncccc2[N+](=O)[O-])[nH]1,91.4%
11,CC[C@H]1OC(=O)[C@H](C)[C@@H](O[C@H]2C[C@@](C)(OC)[C@@H](O)[C@H](C)O2)[C@H](C)[C@@H](O[C@@H]2O[C@H](C)C[C@H](N(C)C)[C@H]2O)[C@](C)(O)C[C@@H](C)CN(C)[C@H](C)[C@@H](O)[C@]1(C)O,98.5%
12,COc1cc(NS(=O)(=O)c2ccc(NC(=S)Nc3ccccc3)cc2)nc(OC)n1,91.8%
13,O=C1CC(=O)CC(c2ccco2)C1,103%
14,CCn1c(CNC(=O)c2ccc(OC)cc2)nnc1SC,95.3%
15,CC(=O)c1ccc(OC(=O)c2cc3ccccc3oc2=O)cc1,96.3%
16,COc1ccc(NC(=O)c2ccc3nc[nH]c3c2)cc1,98.5% [at 25 µM]
17,COC(=O)c1cn(C(=O)c2ccco2)c2ccccc12,83.7%
18,CCN1CCN(Cc2ccc(NC(=O)c3ccc(C)c(NC(=O)C(=O)c4c[nH]c5ccccc45)c3)cc2C(F)(F)F)CC1,89.8%
19,Cn1nnnc1SCC(=O)Nc1ccccc1-c1ccccc1,86.6%
20,CCn1c(SCC(=O)Nc2oc(-c3ccccc3)c(-c3ccccc3)c2C#N)nnc1-c1ccco1,87.7%
21,Cc1ncc(CC(=O)n2cc(C(=O)c3cc(F)ccc3O)cn2)s1,92.9%
22,COc1ccc(C(CC(=O)O)NC(=O)C2CCCCC2)cc1 (stereo not given),98.9%
